Records with an inconclusive call do not appear. The source made the active and inactive calls. How the source made its calls, unless noted: active means hit-call score of the fitted dose curve at least 0.9, where 1 is the maximum; inactive means score below 0.9.
What was measured:
[1] = molecular target: Oxysterols receptor LXR-beta (Homo sapiens) (UniProt P55055); experiment: ATG_LXRb_TRANS: Attagene TRANS-FACTORIAL HepG2 Assay for human Liver X Receptor beta (LXRb) (AID 2282981; active means hit-call score of the fitted dose curve at least 0.9, where 1 is the maximum); conditions: HepG2 Attagene TRANS GAL4-LXRb reporter, mRNA
How it was run: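 Multiplexed reporter assay, HepG2, 24 h dosing. Fluorescence of labelled RT-PCR products after capillary electrophoresis gives transcript level; positive fitting direction relative to DMSO.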

[2] = ATG_M_06_TRANS: Attagene TRANS-FACTORIAL HepG2 Assay for M06 Transcription Factor (Internal Marker) (AID 2282983; active means hit-call score of the fitted dose curve at least 0.9, where 1 is the maximum); conditions: HepG2 Attagene TRANS M06 internal marker reporter
How it was run: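 Background-control reporter readout: after 24 h chemical exposure of transiently transfected HepG2 (GAL4-UAS reporter units), mRNA quantified by RT-PCR with fluorescent labeling and capillary electrophoresis. Gain-of-signal fitting against DMSO baseline.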

[3] = ATG_M_32_TRANS: Attagene TRANS-FACTORIAL HepG2 Assay for M32 Transcription Factor (Internal Marker) (AID 2282984; active means hit-call score of the fitted dose curve at least 0.9, where 1 is the maximum;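 further: transcript level of a background control reporter unit measured by RT-PCR and capillary electrophoresis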); conditions: HepG2 Attagene TRANS M32 internal marker reporter
How it was run: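 Internal-marker readout from a multiplexed transcription reporter panel. HepG2 cells were transfected with GAL4-UAS reporter units, treated 24 hours, and reporter transcript levels determined by fluorescence after RT-PCR and capillary separation.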

[4] = molecular target: Nuclear receptor subfamily 4 group A member 2 (Homo sapiens) (UniProt P43354); experiment: ATG_NURR1_TRANS: Attagene TRANS-FACTORIAL HepG2 Assay for human Nuclear Receptor Related Protein 1 (NURR1) (AID 2282985; active means hit-call score of the fitted dose curve at least 0.9, where 1 is the maximum); conditions: HepG2 Attagene TRANS reporter, mRNA readout
How it was run: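 Endpoint: reporter mRNA increase relative to DMSO. HepG2 cells transfected with reporter units, treated 24 h; RNA processed by RT-PCR, labelling, HpaI digestion and capillary electrophoresis.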

[5] = molecular target: Transcriptional activator Myb (Homo sapiens) (UniProt P10242); experiment: ATG_Myb_CIS: Attagene CIS-FACTORIAL HepG2 Assay for human Myeloblastosis (Myb) Proto-Oncogene Transcription Factor (AID 2282986); conditions: HepG2 Attagene CIS-FACTORIAL Myb reporter transcription; actives raise or lower the signal
How it was run: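 After 24 h of compound dosing, total RNA from transfected HepG2 cells is reverse-transcribed and the reporter sequences amplified, labeled and separated by capillary electrophoresis. Values come from bidirectional fitting against DMSO.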

[6] = molecular target: Nuclear respiratory factor 1 (Homo sapiens) (UniProt Q16656); experiment: ATG_NRF1_CIS: Attagene CIS-FACTORIAL HepG2 Assay for human Nuclear Respiratory Factor 1 (NRF1) Orphan Gene (AID 2282987); conditions: HepG2 NRF1 cis-element reporter, Attagene multiplex; actives raise or lower the signal
How it was run: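 Measured: fluorescent reporter-specific RT-PCR products from transfected HepG2 cells, separated by capillary electrophoresis. Exposure lasted 24 h. Analysis used bidirectional curve fitting with DMSO as negative control.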

[7] = ATG_NFI_CIS: Attagene CIS-FACTORIAL HepG2 Assay for human Nuclear Factor I (NFI) (AID 2282989); conditions: HepG2 cis-regulatory reporter, NFI response element transcription; actives raise or lower the signal
How it was run: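 HepG2 cells transiently transfected with cis-element-driven multiplexed reporter transcription units, dosed for 24 h. Reporter mRNA quantified by RT-PCR, fluorescent labelling, HpaI digestion and capillary electrophoresis; bidirectional fit versus DMSO baseline.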

[8] = molecular target: Myc proto-oncogene protein (Homo sapiens) (UniProt P01106); experiment: ATG_Myc_CIS: Attagene CIS-FACTORIAL HepG2 Assay for human Myelocytomatosis (Myc) Proto-Oncogene Transcription Factor (AID 2282990); conditions: HepG2, Attagene cis-reporter transcription factor activity; actives raise or lower the signal
How it was run: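 Fluorescence intensity of reporter-specific cDNA fragments, separated by capillary electrophoresis, gives the signal. Transfected HepG2 cells carrying cis-promoter reporter constructs are incubated with compound for 24 h; DMSO serves as baseline.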

[9] = ATG_NF_kB_CIS: Attagene CIS-FACTORIAL HepG2 Assay for human Nuclear Factor Kappa B (NF-kB) (AID 2282991); conditions: HepG2 Attagene cis-factorial NF-kB reporter mRNA; actives raise or lower the signal
How it was run: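 Fluorescence of labelled RT-PCR products separated by capillary electrophoresis gives reporter mRNA levels from transfected HepG2 cells exposed 24 h; values are fitted in both directions relative to DMSO.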

[10] = ATG_NRF2_ARE_CIS: Attagene CIS-FACTORIAL HepG2 Assay for human Nuclear Factor Erythroid 2 Related Factor 2 (NFR2) response to Antioxidant Response Elements (ARE) (AID 2282992); conditions: HepG2 Attagene ARE/NRF2 reporter, transcription factor activity; actives raise or lower the signal
How it was run: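 Readout: reporter mRNA quantified by RT-PCR plus FAM-labelled primer extension, HpaI digestion and capillary electrophoresis, 24 h after dosing transfected HepG2 cells. Gain or loss of signal is fitted bidirectionally against DMSO baseline.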

[11] = ATG_Oct_MLP_CIS: Attagene CIS-FACTORIAL HepG2 Assay for human Octamer-Binding Transcription Factor (Oct) (AID 2282993); conditions: HepG2 Attagene cis-factorial Oct reporter, mRNA; actives raise or lower the signal
How it was run: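 HepG2 cells transiently transfected with cis-promoter-driven multiplexed reporter transcription units, dosed for 24 h. Reporter mRNA quantified by RT-PCR, fluorescent labelling, HpaI digestion and capillary electrophoresis; bidirectional fits versus DMSO baseline.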

[12] = molecular target: Hepatocyte nuclear factor 4-alpha (Homo sapiens) (UniProt P41235); experiment: ATG_HNF4a_TRANS: Attagene TRANS-FACTORIAL HepG2 Assay for human Hepatocyte Nuclear Factor 4 alpha (HNF4a) (AID 2282982; active means hit-call score of the fitted dose curve at least 0.9, where 1 is the maximum); conditions: HepG2 HNF4a transactivation reporter, mRNA readout
How it was run: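 Endpoint reflects transcriptional activation of a GAL4-UAS reporter by an HNF4a-GAL4 chimera in transfected HepG2 cells, 24 h post-dosing. Fluorescence from RT-PCR products separated by capillary electrophoresis; DMSO baseline.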

[13] = molecular target: Cellular tumor antigen p53 (Homo sapiens) (UniProt P04637); experiment: ATG_p53_CIS: Attagene CIS-FACTORIAL HepG2 Assay for human p53 Transcription Factor (AID 2282994); conditions: HepG2 p53 cis-element reporter, Attagene mRNA; actives raise or lower the signal
How it was run: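 Read-out: reporter mRNA by RT-PCR plus capillary electrophoresis with fluorescence detection. Human HepG2 liver cells carried transfected multi-reporter cis-element constructs, dosed 24 h. Gain or loss of signal fitted bidirectionally against DMSO control.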

[14] = BSK_3C_TissueFactor: BioMAP Diversity Plus: 3C Assay for Tissue Factor Biomarker Activity (AID 2282997); conditions: BioMAP 3C HUVEC, tissue factor biomarker readout; actives raise or lower the signal
How it was run: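 Tissue factor on primary human umbilical vein endothelium was read by ELISA 24 h after dosing, gain or loss relative to DMSO. Cytotoxicity ran alongside via SRB (0.1%, TCA-fixed, 560 nm).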

[15] = BSK_3C_uPAR: BioMAP Diversity Plus: 3C Assay for Urokinase-type plasminogen activator receptor (uPAR) Biomarker Activity (AID 2282998); conditions: BioMAP 3C HUVEC, uPAR biomarker ELISA; actives raise or lower the signal
How it was run: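 Human umbilical vein endothelial primary cells were exposed to test chemical for 24 h. Cell-surface uPAR was then quantified by ELISA, and responses were fitted bidirectionally against DMSO as negative control and baseline.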

[16] = BSK_3C_VCAM1: BioMAP Diversity Plus: 3C Assay for Vascular cell adhesion molecule 1 (VCAM1) Biomarker Activity (AID 2282999); conditions: BioMAP 3C HUVEC, VCAM1 ELISA, cytokine-stimulated; actives raise or lower the signal
How it was run: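 HUVEC primary cells, 24 h compound exposure; VCAM-1 by ELISA; gain/loss of signal fitted bidirectionally vs DMSO baseline.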

[17] = BSK_4H_Eotaxin3: BioMAP Diversity Plus: 4H Assay for Eotaxin 3 Biomarker Activity (AID 2283000); conditions: primary human endothelial cells (HUVEC); actives raise or lower the signal
How it was run: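 Human umbilical vein endothelial cells (BSK_4H system) dosed with test chemical; Eotaxin-3 (CCL26) measured by ELISA 24 h after dosing. Bidirectional curve fitting relative to DMSO negative control as baseline.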

Measured: AC50

Oxysterols receptor LXR-beta (Homo sapiens), sequence (P55055 whole entry, looked up, the tested form may be a part): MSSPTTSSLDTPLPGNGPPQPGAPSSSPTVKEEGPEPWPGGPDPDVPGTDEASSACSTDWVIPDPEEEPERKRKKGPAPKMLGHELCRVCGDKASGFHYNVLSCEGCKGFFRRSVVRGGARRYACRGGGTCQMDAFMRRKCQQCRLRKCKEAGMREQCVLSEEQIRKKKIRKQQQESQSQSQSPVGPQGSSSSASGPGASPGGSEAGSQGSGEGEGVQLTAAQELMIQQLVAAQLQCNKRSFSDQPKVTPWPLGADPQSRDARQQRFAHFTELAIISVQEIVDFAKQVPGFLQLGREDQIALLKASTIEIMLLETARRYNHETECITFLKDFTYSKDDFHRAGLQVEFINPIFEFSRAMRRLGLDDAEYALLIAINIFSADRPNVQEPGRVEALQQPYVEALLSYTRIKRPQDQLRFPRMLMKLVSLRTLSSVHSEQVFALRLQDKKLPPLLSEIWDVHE
Cellular tumor antigen p53 (Homo sapiens), sequence (P04637 whole entry, looked up): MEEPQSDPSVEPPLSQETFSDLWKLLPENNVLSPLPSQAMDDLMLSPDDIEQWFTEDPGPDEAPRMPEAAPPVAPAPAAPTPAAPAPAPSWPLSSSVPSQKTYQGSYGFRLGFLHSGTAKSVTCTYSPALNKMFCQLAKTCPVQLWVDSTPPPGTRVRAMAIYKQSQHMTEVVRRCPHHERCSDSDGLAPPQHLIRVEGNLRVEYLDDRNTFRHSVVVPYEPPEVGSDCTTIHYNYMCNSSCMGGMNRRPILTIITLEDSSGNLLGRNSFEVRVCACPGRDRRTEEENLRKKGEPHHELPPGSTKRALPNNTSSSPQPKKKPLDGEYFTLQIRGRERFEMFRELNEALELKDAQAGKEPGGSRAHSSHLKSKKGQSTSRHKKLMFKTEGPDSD
Nuclear respiratory factor 1 (Homo sapiens), sequence (Q16656 whole entry, looked up): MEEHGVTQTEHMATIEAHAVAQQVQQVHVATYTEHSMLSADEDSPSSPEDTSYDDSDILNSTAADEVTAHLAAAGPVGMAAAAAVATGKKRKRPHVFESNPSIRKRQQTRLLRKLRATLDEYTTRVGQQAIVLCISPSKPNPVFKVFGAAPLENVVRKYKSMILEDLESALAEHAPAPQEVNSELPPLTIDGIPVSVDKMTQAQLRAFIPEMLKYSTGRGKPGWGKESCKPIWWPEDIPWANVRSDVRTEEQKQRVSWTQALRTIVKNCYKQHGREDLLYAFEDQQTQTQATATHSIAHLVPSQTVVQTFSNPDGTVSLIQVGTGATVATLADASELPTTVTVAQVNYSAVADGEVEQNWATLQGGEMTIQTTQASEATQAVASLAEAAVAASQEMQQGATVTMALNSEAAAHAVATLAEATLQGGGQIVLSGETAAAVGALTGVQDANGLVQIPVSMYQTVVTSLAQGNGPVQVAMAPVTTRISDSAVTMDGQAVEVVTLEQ
Myc proto-oncogene protein (Homo sapiens), sequence (P01106 whole entry, looked up, the tested form may be a part): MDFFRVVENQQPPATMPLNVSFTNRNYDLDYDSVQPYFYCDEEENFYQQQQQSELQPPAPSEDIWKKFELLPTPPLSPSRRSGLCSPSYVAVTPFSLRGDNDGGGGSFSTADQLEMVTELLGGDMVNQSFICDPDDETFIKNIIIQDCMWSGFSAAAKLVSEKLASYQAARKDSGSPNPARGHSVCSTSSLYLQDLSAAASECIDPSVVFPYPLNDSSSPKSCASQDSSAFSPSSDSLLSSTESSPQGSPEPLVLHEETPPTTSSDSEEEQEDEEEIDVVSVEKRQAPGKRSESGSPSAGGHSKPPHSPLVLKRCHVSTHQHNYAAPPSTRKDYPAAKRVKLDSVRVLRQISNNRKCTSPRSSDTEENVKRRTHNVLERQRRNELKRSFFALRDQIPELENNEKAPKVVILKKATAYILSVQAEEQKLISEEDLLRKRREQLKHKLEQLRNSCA
Nuclear receptor subfamily 4 group A member 2 (Homo sapiens), sequence (P43354 whole entry, looked up): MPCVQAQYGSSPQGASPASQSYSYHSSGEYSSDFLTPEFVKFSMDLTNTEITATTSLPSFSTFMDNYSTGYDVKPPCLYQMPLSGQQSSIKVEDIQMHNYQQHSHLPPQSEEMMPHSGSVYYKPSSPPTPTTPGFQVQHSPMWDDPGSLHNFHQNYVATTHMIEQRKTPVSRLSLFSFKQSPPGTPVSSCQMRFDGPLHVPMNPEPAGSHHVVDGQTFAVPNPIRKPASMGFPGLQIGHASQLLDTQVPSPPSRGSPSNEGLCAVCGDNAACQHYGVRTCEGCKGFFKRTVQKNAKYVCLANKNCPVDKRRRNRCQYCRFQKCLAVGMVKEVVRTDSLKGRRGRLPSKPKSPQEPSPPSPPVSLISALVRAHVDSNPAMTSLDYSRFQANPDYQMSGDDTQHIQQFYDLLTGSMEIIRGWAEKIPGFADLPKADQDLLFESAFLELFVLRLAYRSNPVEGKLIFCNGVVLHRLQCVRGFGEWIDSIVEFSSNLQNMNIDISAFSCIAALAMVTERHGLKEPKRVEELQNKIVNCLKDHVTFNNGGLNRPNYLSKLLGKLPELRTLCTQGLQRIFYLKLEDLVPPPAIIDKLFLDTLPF
Transcriptional activator Myb (Homo sapiens), sequence (P10242 whole entry, looked up): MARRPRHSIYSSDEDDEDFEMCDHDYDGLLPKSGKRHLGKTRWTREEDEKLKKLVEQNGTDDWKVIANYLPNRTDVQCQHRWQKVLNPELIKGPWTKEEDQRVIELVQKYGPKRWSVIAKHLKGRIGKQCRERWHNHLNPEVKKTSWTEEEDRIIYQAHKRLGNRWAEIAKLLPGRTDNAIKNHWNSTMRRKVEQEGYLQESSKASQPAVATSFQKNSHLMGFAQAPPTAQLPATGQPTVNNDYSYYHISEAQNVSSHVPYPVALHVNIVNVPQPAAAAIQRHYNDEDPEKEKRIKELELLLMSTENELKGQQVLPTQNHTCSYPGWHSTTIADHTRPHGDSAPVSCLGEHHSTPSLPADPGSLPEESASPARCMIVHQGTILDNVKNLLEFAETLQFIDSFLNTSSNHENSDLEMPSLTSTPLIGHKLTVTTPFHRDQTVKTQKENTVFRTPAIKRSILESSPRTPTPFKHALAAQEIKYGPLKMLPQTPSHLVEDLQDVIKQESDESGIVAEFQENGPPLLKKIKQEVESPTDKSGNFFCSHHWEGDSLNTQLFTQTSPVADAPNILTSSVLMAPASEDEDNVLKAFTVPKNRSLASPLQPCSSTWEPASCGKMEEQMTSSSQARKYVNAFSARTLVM
Hepatocyte nuclear factor 4-alpha (Homo sapiens), sequence (P41235 whole entry, looked up, the tested form may be a part): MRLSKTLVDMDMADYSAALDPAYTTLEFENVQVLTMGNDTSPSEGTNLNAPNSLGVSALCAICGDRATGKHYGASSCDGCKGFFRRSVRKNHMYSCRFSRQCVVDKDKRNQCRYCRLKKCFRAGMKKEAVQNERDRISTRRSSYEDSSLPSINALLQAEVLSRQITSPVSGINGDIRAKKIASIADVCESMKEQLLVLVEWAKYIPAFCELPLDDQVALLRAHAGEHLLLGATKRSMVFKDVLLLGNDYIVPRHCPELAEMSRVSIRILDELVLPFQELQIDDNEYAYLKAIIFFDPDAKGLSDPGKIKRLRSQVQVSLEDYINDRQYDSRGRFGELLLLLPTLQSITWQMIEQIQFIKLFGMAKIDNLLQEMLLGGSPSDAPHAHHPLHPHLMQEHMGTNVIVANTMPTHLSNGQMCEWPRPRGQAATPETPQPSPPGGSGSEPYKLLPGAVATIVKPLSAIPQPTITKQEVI

CN(C)c1ccc(N=Nc2ccccc2C(=O)O)cc1
inactive: [1] | [2] | [3] | [4] | [6] | [7] | [8] | [9]
active: [5] 25.3 µM | [10] 4.76 µM | [11] 23.3 µM

[Cl][Bi]([Cl])([c]1ccccc1)([c]1ccccc1)[c]1ccccc1
active: [9] 0.463 µM | [10] 0.999 µM | [13] 6.07 µM
not listed: [2] | [14] | [15] | [16] | [17]
inactive: all other assays above

CCCCCCCCCCCCCOP(=O)(O)O
inactive: [1] | [5] | [7] | [8] | [9] | [10] | [11] | [13]

c1ccc(CNCc2ccccc2)cc1
inactive: [1] | [2] | [5] | [6] | [7] | [8] | [10] | [11] | [13]

CC(C)(c1cc(Br)c(OCCO)c(Br)c1)c1cc(Br)c(OCCO)c(Br)c1
inactive: [1] | [12] | [3] | [5] | [8] | [9]
active: [4] 21.5 µM | [6] 46.7 µM | [7] 45.1 µM | [11] 17.7 µM | [13] 7 µM | [14] 16.2 µM | [15] 16.2 µM | [16] 27.3 µM | [17] 8.31 µM

C=CC(=O)OCCOC(=O)C=C
active: [13] 48 µM
inactive: [1] | [2] | [3] | [5] | [6] | [7] | [8] | [10]

Cc1ccc2oc(=O)ccc2c1
active: [10] 58.4 µM
not listed: [2] | [13] | [14] | [15] | [16] | [17]
inactive: all other assays above

O=C(O)c1ccccc1Nc1cccc(C(F)(F)F)c1
active: [10] 27.3 µM
not listed: [4] | [12] | [14] | [15] | [16] | [17]
inactive: all other assays above

Cc1ccc(C(C)(C)C)cc1
not listed: [9] | [12] | [13] | [14] | [15] | [16] | [17]
inactive: all other assays above

O=C(O)CCCCCCCCCC(=O)O
not listed: [6] | [9] | [12] | [14] | [15] | [16] | [17]
inactive: all other assays above

CCCCCCCC/C=C\CCCCCCCC(=O)OCCO
active: [9] 68.1 µM | [10] 40.8 µM
inactive: [12] | [2] | [3] | [4] | [5] | [6] | [7] | [8]

Cc1cccc(C(=O)O)c1
not listed: [4] | [12] | [14] | [15] | [16] | [17]
inactive: all other assays above

FC(F)=C(F)OC(F)(F)C(F)(F)C(F)(F)F
not listed: [2] | [3] | [12] | [14] | [15] | [16] | [17]
inactive: all other assays above

ON(Cc1ccccc1)Cc1ccccc1
not listed: [2] | [4] | [12] | [14] | [15] | [16] | [17]
inactive: all other assays above

CC(=O)Nc1ccc2c(c1)Cc1cc(NC(C)=O)ccc1-2
not listed: [1] | [3] | [9] | [14] | [15] | [16] | [17]
inactive: all other assays above

O=C(O)Cc1c(Cl)ccc(Cl)c1Cl
inactive: [3] | [5] | [6] | [7] | [8] | [10] | [11] | [13]

CC(=O)Oc1ccc(C)cc1
inactive: [3] | [4] | [5] | [6] | [7] | [8] | [9] | [11] | [13]
active: [10] 19.6 µM

OCCNCc1ccccc1
inactive: [2] | [3] | [5] | [6] | [7] | [8] | [10] | [11] | [13]

O=c1cc[nH]c(=S)[nH]1
not listed: [1] | [4] | [13] | [14] | [15] | [16] | [17]
inactive: all other assays above

CCCCC/C=C\C/C=C\CCCCCCCC(=O)OC
inactive: [12] | [2] | [3] | [4] | [7] | [8] | [11]
active: [5] 162 µM | [6] 171 µM | [9] 37 µM | [10] 32.5 µM | [13] 180 µM | [14] 20 µM | [15] 33.7 µM | [16] 30 µM | [17] 34 µM

O=C(C=Cc1ccccc1)OCc1ccccc1
not listed: [1] | [10] | [14] | [15] | [16] | [17]
inactive: all other assays above

CC(C)CCCC(C)CC=O (configuration not stated)
not listed: [1] | [14] | [15] | [16] | [17]
inactive: all other assays above

O=S(=O)(Oc1ccc(Cl)cc1Cl)c1ccccc1
inactive: [2] | [5] | [6] | [7] | [8] | [9] | [11]
active: [4] 35.4 µM | [10] 11.5 µM
